The source made the active and inactive calls.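 How the source made its calls: active means a compound whose calcium signal at the M5 receptor changes in step with its dose; inactive means the rest.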
Each compound was assayed against Muscarinic acetylcholine receptor M5 (Homo sapiens) (UniProt P08912) (assay: human M5 muscarinic receptor PAM counter-screen, SAR follow-up, selectivity assay for M4 PAM optimization project, CHO cells, Fluo-4 calcium, ACh EC20 (AID 623939)). Settings: CHO hM5 cells, ACh EC20 potentiation; series mostly up to 30 µM.
Sequence of Muscarinic acetylcholine receptor M5 (Homo sapiens) (P08912 whole entry, looked up): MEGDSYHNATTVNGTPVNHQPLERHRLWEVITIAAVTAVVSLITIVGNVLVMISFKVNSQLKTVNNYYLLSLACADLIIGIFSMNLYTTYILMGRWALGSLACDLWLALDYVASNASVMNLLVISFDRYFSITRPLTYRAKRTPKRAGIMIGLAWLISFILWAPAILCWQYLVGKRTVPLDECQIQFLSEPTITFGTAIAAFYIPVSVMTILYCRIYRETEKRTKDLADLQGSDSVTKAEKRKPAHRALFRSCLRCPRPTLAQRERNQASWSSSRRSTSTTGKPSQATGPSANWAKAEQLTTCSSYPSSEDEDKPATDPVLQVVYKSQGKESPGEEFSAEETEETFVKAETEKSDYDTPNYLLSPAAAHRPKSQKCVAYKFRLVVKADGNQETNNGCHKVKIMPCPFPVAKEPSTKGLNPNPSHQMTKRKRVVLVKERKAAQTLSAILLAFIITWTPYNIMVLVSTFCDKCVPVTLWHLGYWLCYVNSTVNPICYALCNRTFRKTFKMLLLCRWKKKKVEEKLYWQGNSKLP

Row | SMILES | outcome
1 | Cc1nc2sc(C(=O)NCc3ccccc3)c(N)c2c(C)c1Cl | inactive
2 | Cc1nc2sc(C(=O)NCCc3ccncc3)c(N)c2c(C)c1Cl | inactive
3 | Cc1nc2sc(C(=O)NCc3cccnc3)c(N)c2c(C)c1Cl | inactive
4 | COc1ccc(C)c2sc(NC(=O)c3ccncc3)nc12 | inactive
5 | Cc1nc2sc(C(=O)NCc3ccncc3)c(N)c2c(C)c1Cl | inactive
6 | Cc1nc2sc(C(=O)NCc3cccc(F)c3F)c(N)c2c(C)c1Cl | inactive
7 | Cc1nc2sc(C(=O)NCc3ccncn3)c(N)c2c(C)c1Cl | inactive
8 | Cc1nc2sc(C(=O)NCc3ccc4c(c3)OCO4)c(N)c2c(C)c1Cl | inactive
9 | Cc1nc2sc(C(=O)NCc3nccs3)c(N)c2c(C)c1Cl | inactive
10 | Cc1nc2sc(C(=O)NC3CC3)c(N)c2c(C)c1Cl | inactive

From PubChem BioAssay AID623939 (Vanderbilt Specialized Chemistry Center, 2012)
